# From PubChem BioAssay
# SW480 rereplic: A quantitative high throughput screen for small molecules that induce DNA re-replication in SW480 colon adenocarcinoma cells; Potency, µM (highest dose often 46.1 µM), for the others: top-dose re-replication activation, actives largely listed as activators; actives 1.8% (n = 340,000); SW480 DNA re-replication, Hoechst DNA content imaging, 48 h; further: potency means the concentration at half of the fitted maximal effect; % of control where 0% means no effect; nearly all actives have a fitted effect of over 55% in size
#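 Treated cells incubate 48 hr (37 C, 5% CO2), are stained 40 min with Hoechst, and nuclear fluorescence is enumerated; a rise in nuclei with high DNA signal marks re-replication.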
# IL-1B inflam inh: qHTS for Inhibitors of Inflammasome Signaling: IL-1-beta AlphaLISA Primary Screen | THP-1 LPS/ATP IL-1B secretion, AlphaLISA, 16 h; active compounds read low | activity change, % at 57.5 µM | actives 4.7% (n = 360,000) | AID 743279, 2014; in the data active means activity change below about -50%; inconclusive means mostly about -30% to -49%; further: on the % scale 0 is the no-effect control and ±100 the full control effect
#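 Secreted IL-1B measured by AlphaLISA bead assay after 16 h compound exposure of THP-1 cells; compounds (final up to 57.5 uM) added 1 h before LPS (250 ng/mL) and ATP (1.25 mM) stimulation; lower signal means less secretion.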
# PINK1 expr mod: A Quantitative High throughput Screen to Identify Chemical Modulators of PINK1 Expression | PINK1 immunofluorescence, high-content cytometry, 24 h | actives 0.2% (n = 410,000) | AID 624263, 2012 | Potency, µM (highest dose often 76.6 µM), inactives show top-dose activation (PINK1 increase), hits mostly activators; active means well fitted activation curve with a large enough effect; inconclusive means small, poorly fitted or top-dose-only effect; cell line not stated here; further: potency means the concentration at half of the fitted maximal effect; % of control where 0% means no effect; nearly all actives have a fitted effect of over 65% in size
#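 PINK1 protein level read as immunofluorescence by microplate cytometer in a fixed, stained stable cell line after 24 h exposure to five compound concentrations, with CCCP as control.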
# ATXN2 expr inh: Primary qHTS for Inhibitors of ATXN expression | Potency, µM (series often up to 57 µM), for inactives: top-dose activity change, negative = inhibition, actives largely listed as inhibitors | AID 1745845, 2022 | HEK-293 ATXN2-luciferase reporter, luminescence, 24 h | actives 0.72% (n = 360,000); further: potency means the concentration at half of the fitted maximal effect; on the % scale 0 is the no-effect control and ±100 the full control effect; nearly all actives have a fitted effect of over 55% in size
#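 ATXN2-luciferase reporter cells (luciferase flanked by upstream and downstream ATXN2 gene portions) were treated 24 h at 37 °C with compounds at up to 57 uM. SteadyGlo luminescence gave expression; GF-AFC fluorescence gave viability.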
# S2 tox: Viability Counterscreen for Primary qHTS for Inhibitors of ATXN expression. actives 0.49% (n = 400,000). S2 cells (HEK-293 line with an ATXN2-luciferase reporter) viability, CellTiter-Fluor protease fluorescence, 24 h. Potency, µM (titrated, usually from 56.7 µM), most hits filed as cytotoxic. AID 651635, 2014; further: potency means the concentration at half of the fitted maximal effect; nearly all actives have a fitted effect of over 40% in size
# MCF10A rereplic: A quantitative high throughput screen for small molecules that induce DNA re-replication in MCF 10a normal breast cells; MCF 10A DNA re-replication, Hoechst nuclear intensity, 48 h; Potency, µM (doses to about 46.1 µM), for the others: at the highest dose activity, positive = re-replication, usual class: activators; actives 2.9% (n = 350,000); AID 624296, 2012; further: potency means the concentration at half of the fitted maximal effect; % of control where 0% means no effect; nearly all actives have a fitted effect of over 50% in size
# An asterisk follows results filed as active; i = inactive; ? = inconclusive; · = no result given; ! = repeats disagree; [ ] = remark or other dose. Most compounds without a hit are left out; they make up all but 7.1% or so of the library. Unless noted, the call rests on the fitted dose curve; in most records, active means well fitted curve in the direction sought with a large enough effect; inconclusive means small, poorly fitted or top-dose-only effect, or another doubt; inactive means no such curve, though single readings can be large; an effect the other way counts as inactive or inconclusive.
SMILES,SW480 rereplic,IL-1B inflam inh,PINK1 expr mod,ATXN2 expr inh,S2 tox,MCF10A rereplic
O=c1c(-c2ccccc2)c1-c1ccccc1,6µM*,·,·,8.9µM*,8.9µM*,?
Cc1ccc2nc(-c3ccc(NC(=O)Cc4cccs4)cc3)[nH]c2c1,?,-19,·,-10%,i,?
CCOC(=O)NCc1ccc(Cl)c(Cl)c1,-3%,16,0%,-30%,?,6%
O=C(Nc1nc2cc(Cl)ccc2s1)C1CCCN(S(=O)(=O)c2cccc3cccnc23)C1 (stereo unspecified),10%,-19,1%,18µM*,?,?
O=C(NC(CO)(CO)CO)c1coc(=O)c(Br)c1,7.3µM*,-8,-3%[38.3 µM],-9%,i,3.3µM*
Cc1c(C(=O)NCCSCc2ccc(Cl)cc2Cl)cccc1[N+](=O)[O-],20%,-58*,0%,?,i,?
c1ccc(Cn2c(Sc3nnnn3-c3ccccc3)nnc2-c2ccccc2)cc1,3%,-59*,-1%[38.3 µM],0%,i,-5%
Cc1ccc(NC(=O)C2CCCN2S(=O)(=O)c2cccc3cccnc23)cc1C (stereo unspecified),·,·,2%,·,·,·
O=C(/C=C/c1ccc(Cl)cc1Cl)Nc1ccc(CN2CCOCC2)cc1,?,0,7%,?,i,8.2µM*
Cc1ccc(CNC(=O)CN2C(=O)CSc3ccc(S(=O)(=O)N(C)C)cc32)cc1,·,·,0%,-2%,i,·
Cc1ccc(C)c(NC(=O)C(=O)NCCc2csc(-c3ccc(C(F)(F)F)cc3)n2)c1,·,·,-1%,·,·,·
CCc1cc2cc(OC)c(OC)cc2c(Cc2ccccc2)n1,·,·,·,21%,i,·
CN1C(=O)C2(SCC(=O)N2c2ccc(F)cc2)c2ccccc21 (stereo unspecified),·,·,0%,2%,i,·
Cc1csc(NCC(=O)c2c(C)[nH]c3ccccc23)n1,·,·,-1%,·,·,·
O=C(CCl)N(C1CCCC1)C1CCS(=O)(=O)C1 (stereo unspecified),21µM*,?,-1%,?,?,?
O=C(Nc1ccn(CCCNCCCN2CCCC2=O)c(=O)n1)OCc1ccccc1,-14%[9.22 µM],-14,0%,-6%,i,-4%
COc1cc(C(=O)N/N=C/c2ccc(OC(=O)c3ccccc3Cl)cc2)ccc1O,1%,-72*,2%,-2%,i,20%
CSCCC(NC(=O)c1ccc(Cl)c([N+](=O)[O-])c1)C(=O)N1CCN(C/C=C/c2ccccc2)CC1 (stereo unspecified),2%,-103*,-2%,?,?,18µM*
CCC(CC)C(=O)N(C)c1c(C)nc2c(OCc3ccc(C#N)cc3)cccn12,·,-71*,-1%,7%,i,·
Cc1[nH]n2c(=O)c3c(nc2c1-c1ccc(F)cc1)CCCC3,-3%,8,0%,10%[11.3 µM],i,-9%
Cc1ccc(C)c(S(=O)(=O)NCc2ccc(C(=O)N3CCN(c4ccccc4)CC3)cc2)c1,13%,-63*,4%,-8%,i,18%
O=C(Cn1sc2ccccc2c1=O)Nc1ccccc1,·,-104*,3%,35µM*,·,·
COc1ccccc1N(Cc1ccccc1)S(=O)(=O)c1cccc(C(=O)N2CCCCC2)c1,-4%,-58*,13%,?,?,?
O=C(c1cccs1)N1CCCc2cc(NS(=O)(=O)c3ccc(Br)cc3)ccc21,·,·,0%,-19%,?,·
CCOc1cccc(C2c3c(oc4ccc(F)cc4c3=O)C(=O)N2c2cc(C)ccn2)c1 (stereo unspecified),·,·,0%,3%,i,·
SMILES,SW480 rereplic,IL-1B inflam inh,PINK1 expr mod,ATXN2 expr inh,S2 tox,MCF10A rereplic
c1ccc(-c2ccc(-c3nc(-c4ccncc4)no3)cc2)cc1,15%,-5,·,-10%,i,15µM*
Cc1ccc(NC(=O)Cn2c(=O)n(CC3CCC(C(=O)NC(C)C)CC3)c(=O)c3sccc32)cc1 (stereo unspecified),·,·,-1%,4%,i,·
CC(C)(C)OC(=O)N1CCC(c2c(C(=O)N3CCN(c4ccc(Cl)cc4)CC3)cnn2-c2ccc(F)cc2F)CC1,·,·,2%,·,·,·
COc1ccc(-c2nnc3n(CCc4ccccc4)c(=O)c4ccccc4n23)c(OC)c1,17%,26,9%,-25%,?,21µM*
CC(/C=N/NC(=O)c1cc(-c2ccc(C)o2)[nH]n1)=C\c1ccccc1,18µM*,-4,3%,·,i,23µM*
OC(COc1ccc(CNCCc2ccccc2F)cc1)CN1CCCCC1 (stereo unspecified),?,?,1%,·,?,18µM*
O=C(c1cnc(N2CCCCC2)c2ccccc12)N1CCN(c2ccc(F)cc2)CC1,·,·,1%,·,·,·
COc1cc(OC)c2c(-c3cccc(-c4ccc(OC)c(F)c4)c3)cc(=O)oc2c1,1.5µM*,54,5%,20%,i,?
CCn1c(N2CCN(CC(=O)c3c(C)n(C)c4ccccc34)CC2)nc2c1c(=O)[nH]c(=O)n2C,?,-71*,-1%,-9%,i,1%
COc1cc2c(=O)c(S(=O)(=O)c3ccc(F)cc3)cn(Cc3ccc(Cl)cc3)c2cc1OC,·,·,0%,-10%,i,·
O=C1[C@@H]2Cc3c([nH]c4ccccc34)CN2C(=O)CN1CCCO,-2%,-2,0%,3%,i,-13%
COc1ccc(NC(=O)CN2C(=O)COc3ccc(S(=O)(=O)Nc4ccccc4)cc32)cc1OC,·,·,1%,·,·,·
CCOc1ccc(NC(=O)CCS(=O)(=O)c2cc3c4c(c2)CCN4C(=O)CC3)cc1,·,·,0%,8%,i,·
Cc1cccc2c(=O)cc(CSc3ccccc3NC(=O)c3cccc(Br)c3)[nH]c12,·,·,3%,-7%,18µM*,·
CC(C)Cc1ccc(S(=O)(=O)N2CCC(c3ccncc3)CC2)cc1,·,·,0%,16µM*,?,·
COc1ccc2[nH]c(C)c(C(=O)CN(C)CC(OC)OC)c2c1,·,·,1%,·,·,·
O=C(NCC1CN(c2ccc(N3CCOCC3=O)cc2)C(=O)O1)c1ccc(Cl)s1 (stereo unspecified),·,·,·,-20%,i,·
COC(=O)c1ccc(Nc2ncnc3c2cnn3-c2ccccc2)cc1,·,·,2%,·,·,·
CC(C)(O)C#Cc1ccc(CN2CCc3nnc(CCNC(=O)c4ccco4)n3CC2)cc1,·,·,0%,·,i,·
CC(C)C[C@@H]1CN(CCCC[C@H]2CNC(=O)C(=O)N2CCC2CCCCC2)C(=O)C(=O)N1Cc1ccccc1,·,?,1%,9%,i,·
